Data published in PubChem BioAssay AID2535 (National Center for Advancing Translational Sciences (NCATS), 2010).
Activity calls are given as the source filed them. Calls follow the shape of the dose curve; as a rule, active = well fitted curve in the direction sought with a large enough effect; inconclusive = small, poorly fitted or top-dose-only effect, or effect the other way, or another doubt; inactive = no such curve, though single readings can be large or run the other way.

Target: Pyruvate kinase PKLR (Homo sapiens) (UniProt P30613)
Sequence (P30613 whole entry, looked up): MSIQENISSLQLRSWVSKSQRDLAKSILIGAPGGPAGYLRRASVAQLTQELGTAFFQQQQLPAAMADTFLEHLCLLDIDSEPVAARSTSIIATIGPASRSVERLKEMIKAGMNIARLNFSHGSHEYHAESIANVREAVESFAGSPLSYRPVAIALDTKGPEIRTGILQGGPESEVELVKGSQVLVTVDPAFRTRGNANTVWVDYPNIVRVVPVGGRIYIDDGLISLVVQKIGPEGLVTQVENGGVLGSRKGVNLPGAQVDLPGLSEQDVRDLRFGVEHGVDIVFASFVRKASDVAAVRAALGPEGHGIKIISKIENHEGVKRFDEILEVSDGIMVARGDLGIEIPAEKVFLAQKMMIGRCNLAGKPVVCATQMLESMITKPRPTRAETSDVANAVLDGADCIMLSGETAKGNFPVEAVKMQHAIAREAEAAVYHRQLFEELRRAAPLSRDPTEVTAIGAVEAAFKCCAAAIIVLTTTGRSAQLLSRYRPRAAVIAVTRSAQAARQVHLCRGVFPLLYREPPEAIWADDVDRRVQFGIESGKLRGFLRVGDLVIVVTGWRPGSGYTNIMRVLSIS
Test: Secondary Concentration-Response Assay for Activators of Human Liver Pyruvate Kinase: for Probe SAR
Details: purified hPK-L, ATP production, Kinase-Glo luminescence; series mostly up to 58.3 µM
Summary of the method: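 Purified human liver pyruvate kinase (0.1 nM) incubated 1 h at room temperature with compound, 0.5 mM PEP and 0.1 mM ADP in imidazole buffer pH 7.2; ATP formed read by Kinase-Glo luminescence, normalized to uninhibited wells.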

outcome, inactive:
Cn1c2cc(S(C)=O)sc2c2cnn(Cc3cccc(O)c3)c(=O)c21 (centres undefined)
O=C1CCc2cc(S(=O)(=O)Nc3cc(F)cc(Cl)c3)c(F)cc2N1
Cc1ccc(OC2=NS(=O)(=O)c3ccccc32)cc1
COc1cccc(Cn2ncc3c4sc(S(C)=O)cc4n(C)c3c2=O)c1 (centres undefined)
Cc1ccc(NS(=O)(=O)c2cc3c(cc2C)NC(=O)CO3)cc1C
Cc1ccc(Nc2c(-c3ccc(C)o3)nc3ccccn23)cc1
O=C1c2ccccc2C(=O)N1c1cccc2ncccc12
Cc1cc2c(s1)c1cnn(Cc3ccccc3F)c(=O)c1n2C
Cc1ccc(NS(=O)(=O)c2ccc3c(ccn3C)c2)cc1C
Fc1ccccc1-c1ccc(-c2nc3ccc(Cl)cn3c2Nc2ccc(Cl)cc2)o1
Cc1ccc2nc(-c3ccc(C)o3)c(Nc3ccc(Cl)cc3)n2c1
Cc1cc(C)n2c(Nc3ccccc3)c(-c3ccc(C)o3)nc2n1
O=C1c2ccccc2C(=O)N1c1cncc2ccccc12
Cc1ccccc1NS(=O)(=O)c1ccc2c(c1)CCC(=O)N2
Cc1ccc(Cl)cc1NS(=O)(=O)c1cc2c(cc1F)NC(=O)CC2
Cc1ccc2nc(-c3ccc(C)o3)c(Nc3ccc4c(c3)OCO4)n2c1
Cc1ccc(NS(=O)(=O)c2cc3c(cc2Cl)NC(=O)CO3)cc1C
Cc1ccc(NS(=O)(=O)c2ccc3c(c2)oc(=O)n3C)cc1C
Cc1ccc(NS(=O)(=O)c2ccc(N3CCCC3=O)cc2)cc1C
